Assay results: PubChem BioAssay AID588382 (National Center for Advancing Translational Sciences (NCATS), 2011)
About 150 (12%) of roughly 1,300 compounds were called active. Where a call stands in place of a potency, no number is given. Another 30% or so got no clear call; they are omitted. Calls follow the shape of the dose curve; as a rule, active = well fitted cell-killing curve with a large enough effect; inconclusive = small, poorly fitted or top-dose-only effect, or effect the other way; inactive = flat fitted curve, though single readings scatter. This excerpt belongs to a sample that is enriched for actives.

Assay: qHTS of small molecules that selectively kill Giardia lamblia: Hit Validation in HepG2 cytotox;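 also: compound exposure lasted overnight at 37 deg C; nearly all actives have a fitted effect of over 55% in size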
Details: cell viability; Potency: HepG2 cytotoxicity; series mostly up to 38.3 µM
Outline: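 Counterscreen cytotoxicity: ATPLite luminescence (15 min, room temperature) measured in HepG2 cells exposed overnight at 37 deg C to pin-transferred compound (23 nL) after overnight pre-incubation.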
Potency is read from the fitted curve at half-maximal effect.

Structure (SMILES)	Potency
N/C(=N\OC(=O)c1ccc(Cl)cc1[N+](=O)[O-])c1ccccn1	inactive
O=C(NCCO)c1ccc2c3n(nc2c1)-c1ccccc1CO3	2.93 µM (active)
O=C(Nc1ccc(N2CCN(C(=O)c3ccc(Cl)cc3)CC2)cc1)c1ccc([N+](=O)[O-])o1	3.29 µM (active)
COc1cc(/C=C2\SC(=O)N(Cc3ccc(F)cc3)C2=O)cc([N+](=O)[O-])c1O	inactive
COc1ccc2c3n([n+]([O-])c2c1)CCN=C3c1ccc(Cl)cc1	inactive
Cc1cc(C(=O)COc2cccnc2[N+](=O)[O-])c(C)n1Cc1ccco1	inactive
Cc1c(NC(=O)c2cc(-c3ccc(Cl)c(Cl)c3)on2)c(=O)n(-c2ccccc2)n1C	inactive
Cn1nc(N)c2c(-c3ccc(Cl)cc3)c(C#N)c(N)nc21	inactive
COCCCn1[nH]c2c3c(ccc2c1=O)C(=O)c1ccccc1C3=O	inactive
COc1ccc(-n2nc([N+](=O)[O-])c(=NCCc3ccccc3)n2O)cc1	inactive
CCN1/C(=C\c2ccc3ccccc3[n+]2CC)Sc2cc(C)ccc21	4.65 µM (active)
COc1ccc(C(CNC(=O)c2oc3cc(Br)ccc3c2C)N2CCCCC2)cc1 (configuration not stated)	inactive
CC(NC(=O)COc1cccnc1[N+](=O)[O-])c1ccc(Cl)cc1 (configuration not stated)	inactive
COc1cccc(CN=c2c([N+](=O)[O-])nn(-c3ccccc3C)n2O)c1	inactive
Cc1ncc([N+](=O)[O-])n1CCOC(=O)NC(NCc1cccnc1)C(Cl)(Cl)Cl (configuration not stated)	inactive
CCOC(=O)CN1C(=O)S/C(=C/c2cccc([N+](=O)[O-])c2O)C1=O	inactive
CC(C)OC(=O)Nc1ccc2c(c1)N(C(=O)N1CCN(C)CC1)c1ccccc1CC2	0.521 µM (active)
Fc1ccc2cc(-c3ccsc3)ncc2c1	inactive
COc1ccc(C(=O)CC(SCC(NC(C)=O)C(=O)O)c2ccc(Cl)cc2)cc1OC (configuration not stated)	inactive
O=[N+]([O-])c1ccc(COn2nnc3ccccc32)cc1	inactive
Cc1nc(C)c(C(=O)Nc2ncc([N+](=O)[O-])s2)o1	inactive

Structure (SMILES)	Potency
O=C(Cc1ccc([N+](=O)[O-])cc1)N/N=C/c1ccc([N+](=O)[O-])o1	5.21 µM (active)
Cc1ccccc1-c1nc2c(=O)n(C)c(=O)nc-2n(C)n1	3.29 µM (active)
COC(=O)c1sc(NC(=O)COc2cccnc2[N+](=O)[O-])c(C(=O)OC)c1C	inactive
Cc1ccc(C(C(=O)NCc2ccco2)N(C(=O)CNC(=O)c2cccs2)c2c(C)cccc2C)cc1 (configuration not stated)	inactive
N#Cc1sc(NCc2cccc(Cl)c2)nc1Cl	inactive
O=[n+]1c2c(n([O-])c3cc(Cl)ccc31)CCCC2	inactive
O=C(Nc1ncccn1)c1ccc([N+](=O)[O-])o1	inactive
Cc1ccc(CNC(=O)c2cc(-c3ccccc3C)n(CC3CC(c4cccc([N+](=O)[O-])c4)=NO3)n2)cc1 (configuration not stated)	inactive
O=C(Nc1ccccc1N1CCN(C(=O)c2ccccc2)CC1)c1ccc([N+](=O)[O-])o1	inactive
COc1ccc2c(c1)[n+](=O)c(C(C)=O)c(C)n2[O-]	inactive
Cc1ccc(NC(=S)NNc2ccc([N+](=O)[O-])cc2S(=O)(=O)Nc2ccccc2C(=O)O)cc1C	inactive
CN(C)c1ccc(C2Nc3cccc4cccc(c34)N2)cc1	inactive
CN(C(=O)CSc1nc2ccc([N+](=O)[O-])cc2s1)C1CCS(=O)(=O)C1 (configuration not stated)	inactive
Cc1c[nH]c(=O)c([N+](=O)[O-])c1	inactive
CCOC(=O)N1CCN(C(=O)c2ccc(Cl)c(NC(=O)c3cccs3)c2)CC1	inactive
COc1cc(SC)ccc1C(=O)Nc1nc2ccccc2[nH]1	2.07 µM (active)
COc1ccc(CNC(=O)COc2cccnc2[N+](=O)[O-])cc1OC	inactive
Cc1cccc(N2CCN(Cc3ccc([N+](=O)[O-])o3)CC2)c1C	inactive
CC1CCc2c(sc(NC(=O)CCCn3cnc([N+](=O)[O-])n3)c2C(N)=O)C1 (configuration not stated)	inactive
COc1ccc2c3n([n+]([O-])c2c1)CCN=C3c1cc(Cl)c(N)c(Cl)c1	inactive
Cc1cccc(NC(=O)CN2C(=O)S/C(=C\c3ccc(O)c([N+](=O)[O-])c3)C2=O)c1	inactive

Structure (SMILES)	Potency
CN(C)c1ccc(N=Nc2ccccc2C(=O)OCC(=O)N2CCCC2)cc1	inactive
O=C(Nc1nc2c(Cl)cccc2s1)c1ccc([N+](=O)[O-])o1	inactive
CCc1cccc(NC(=O)CCCSc2nc3ccccc3[nH]2)c1	16.5 µM (active)
O=[n+]1c2c(n([O-])c3cc(Br)ccc31)CCC2	inactive
CC(Oc1cccnc1[N+](=O)[O-])C(=O)Nc1cccc(Cl)c1 (configuration not stated)	inactive
CCC(=O)N1CCN(c2ccc(Cl)cc2NC(=O)c2ccc([N+](=O)[O-])o2)CC1	inactive
COc1ccc(-n2nc([N+](=O)[O-])c(=NCCc3cccc(C)c3)n2O)cc1	inactive
O=C(Nc1ccc(S(=O)(=O)N2CCCC2)cc1)c1ccc([N+](=O)[O-])o1	2.93 µM (active)
Cc1cc(C)cc(N=c2c([N+](=O)[O-])nn(-c3ccc4c(c3)OCCO4)n2O)c1	inactive
Cc1ccc(CSc2nc3ccncc3[nH]2)cc1	0.369 µM (active)
CC(C)c1ccc(N=c2c([N+](=O)[O-])nn(-c3ccc4c(c3)OCCO4)n2O)cc1	inactive
CCCC12CN3CC(C)(CN(C1)C3c1ccc([N+](=O)[O-])o1)C2=O (configuration not stated)	inactive
Cc1ccc(CN=c2c([N+](=O)[O-])nn(-c3ccc4c(c3)OCCO4)n2O)cc1	inactive
NCCCn1c(C(=O)c2cc(Cl)c(N)c(Cl)c2)c2ccccc2[n+]1[O-]	inactive
O=C(NN1C(=O)c2ccccc2NC1c1ccc([N+](=O)[O-])o1)c1ccccc1 (configuration not stated)	inactive
CC(=O)N1CCc2c(sc(NC(=O)c3ccc([N+](=O)[O-])o3)c2C#N)C1	3.29 µM (active)
COc1ccc(CNC(=O)COc2cccnc2[N+](=O)[O-])cc1	inactive
O=c1c2c([N+](=O)[O-])cc([N+](=O)[O-])cc2nc2ccccn12	inactive
CC(=O)c1c(C)n([O-])c2ccc(C)cc2[n+]1=O	inactive
O=[N+]([O-])c1cn(-c2nc(-c3ccco3)cc(C(F)(F)F)n2)cn1	inactive
